Measured values reported in PubChem BioAssay (NCI).
About 83,000 compounds went through this panel and 20% of them were active in at least one assay; those are over-represented in the sample as a whole.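 Single-concentration screen, 48 h exposure, 96-well plates. Endpoint: percent growth. Below 10 = active.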 The source made the active and inactive calls.

Each compound was assayed on MDA-MB-468 breast (assay: NCI-60 one-dose screen, 48 h (100 = growth as untreated, 0 = no growth, -100 = all killed)). Details: 10 µM unless noted.

Row | Compound | growth
1 | CC(=C(c1ccc(OCCN2CCCC2)cc1)c1ccc(OCCN2CCCC2)cc1)c1ccc(Cl)cc1 | -85.3% (active)
2 | COc1ccc(-c2nc3ccc(-c4nnc(SCC(=O)Nc5ccc(C(=O)/C=C/c6ccc(Cl)cc6)cc5)o4)cc3[nH]2)cc1 | 98.1% (inactive)
3 | Clc1ccc(COc2ccc(Nc3ncnc4onc(-c5ccccc5)c34)cc2)cc1 | 78.5% (inactive)
4 | Clc1ccc(C2CC(c3cccc(Nc4ccncc4)c3)=NN2c2ccc(Cl)cc2)cc1 (stereo not given) | -35.3% (active)
5 | O=[N+]([O-])c1cc[n+]([O-])cc1 | 98.1% (inactive)
6 | CC1(C)CC[C@]2(C(=O)N3CCOCC3)CC[C@]3(C)C(=CC[C@@H]4[C@@]5(C)C/C(=C/c6ccco6)C(=O)C(C)(C)[C@@H]5CC[C@]43C)[C@@H]2C1 | 82.3% (inactive)
7 | CCCCC(=O)OC1CCCCC1C (stereo not given) | 86.6% (inactive)
8 | COc1ccc(Cn2cc(C#N)c(N)c2C(C)=O)cc1 | 102% (inactive)
9 | c1ccc(-c2nc3ccccc3s2)cc1 | 96.4% (inactive)
10 | C=CC(=O)N1CCN(c2ccc3cccc(NC(=O)c4cnc(C)cn4)c3n2)CC1 | 1.58% (active)
11 | Cc1c(C)c(N2C(=O)C=CC2=O)c(C)c(C)c1N1C(=O)C=CC1=O | 96.5% (inactive)
12 | CS(=O)(=O)Nc1cc(-c2ccc3ncnc(Nc4ccc(F)c(Cl)c4)c3c2)cnc1Cl | -43.3% (active)
13 | CCCCc1ccc(C(N)=O)nc1 | 85% (inactive)
14 | O=[N+]([O-])c1ccc(-c2ncc(-c3ccc(Br)cc3)o2)cc1 | 102% (inactive)
15 | COc1ccc(/C(=C\c2cc(OC)c(OC)c(OC)c2)C(=O)N2CCCNCC2)cc1 | 98.1% (inactive)
